BJeLR viab HTS: BJeLR cell viability loss, primary screen, luminescence, CellTiterGlo ATP | 0.64% of 30,000 active | viability loss activity score, % (no concentration beside the values) | AID 2275, 2010 | BJeLR fibroblasts viability, 48 h; HRASV12, hTERT and SV40 LT/ST transformed; in the data active = viability loss activity score above about 50%; inconclusive = no clear call, values can overlap the other calls; inactive = below about 35%;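 also: higher score means fewer live cells and less ATP luminescence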
A1 inh: inducers of caspase activity in MEF A1-2A-BIM cells, primary screen, A1 inhibitor project, cell-based, CaspaseGlo luminescence; 0.51% of 21,000 active; caspase-Glo luminescence, 3 h; percent of clofoctol signal, DMSO as zero; caspase activation, % (concentration not given with the values);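 active = most replicate scores above 10, or exactly half above 10 with mean activity above 10; inconclusive = mean activity below 10 while half the replicates exceed 10; inactive = most replicate scores below 10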;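 also: effector caspase 3 and 7 activity cleaving a DEVD luciferin substrate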
* marks the source's active call; other numbers are inactive results; ? = inconclusive; . = not tested or not shown. This is a sample that favours compounds with a hit; in the whole collection about 0.86% have one here.

SMILES | BJeLR viab HTS | A1 inh
C=C1C(=O)OC2/C=C(\CO)C(OC(C)=O)C/C=C(/C)CC(OC(=O)/C(C)=C\CO)C12 (stereo not given) | 33.9 | 1.2
CNC1CCc2cc(OC)c(OC)c(OC)c2-c2ccc(OC)c(=O)cc21 (stereo not given) | 58.5* | 4.5
O=C(NC1CCCCC1)N1c2ccccc2CCc2ccccc21 | -1.3 | -0.4
CN(C)CCCn1cc(C2=C(c3c[nH]c4ccccc34)C(=O)NC2=O)c2ccccc21 | 2.2 | 5.9
Cc1cc(C)c(C#N)c(Sc2ncnc3c2nnn3Cc2ccccc2)n1 | 32.5 | 9.8*
COc1c(O[C@@H]2O[C@H](CO)[C@@H](O)[C@H](O)[C@H]2O)cc2c(c1OC)-c1ccc(SC)c(=O)cc1C(NC(C)=O)CC2 (stereo not given in full) | -4.9 | -0.6
Cc1cc(C(=O)Nc2cccc3c2O[C@H](CN(C)S(=O)(=O)c2ccccc2)[C@@H](C)CN([C@H](C)CO)C3=O)n(C)n1 | 7.5 | .
C[C@@H]1CC[C@]2(C(=O)OC3OC(COC4OC(CO)C(O[C@@H]5O[C@@H](C)[C@H](O)[C@@H](O)[C@H]5O)C(O)C4O)C(O)C(O)C3O)CC[C@]3(C)C(=CCC4[C@@]5(C)CC[C@@H](O)[C@](C)(C(=O)O)C5CC[C@]43C)C2[C@H]1C (stereo not given in full) | -5.5 | 0.0
C[C@H]1CN([C@@H](C)CO)C(=O)c2cccc(NC(=O)Nc3ccc4c(c3)OCO4)c2O[C@H]1CN(C)S(=O)(=O)c1ccccc1 | -2.1 | .
CCOC(=O)N1CCN(C(=O)c2cccn3c(=O)c4cc5ccccc5cc4nc23)CC1 | -4.9 | -0.9
c1ccc(CN(CCN(Cc2ccccn2)Cc2ccccn2)Cc2ccccn2)nc1 | 110.3* | ?
Cc1noc(C)c1NC(=O)Nc1ccc2c(c1)C(=O)N([C@H](C)CO)C[C@@H](C)[C@@H](CN(C)C(=O)Nc1cccc3ccccc13)O2 | 3.5 | 0.3
CCOC(=O)c1sc2sc(C(=O)OCC)c(-c3ccc(Cl)cc3)c2c1N | -2.1 | 0.3
C[C@@H]1CN([C@H](C)CO)C(=O)c2cc(NC(=O)CCC(F)(F)F)ccc2O[C@H]1CN(C)C(=O)Nc1ccc(C(F)(F)F)cc1 | -0.3 | -0.3
CC(C)CCOc1ccc(C(=O)C(CN2CCOCC2)c2ccccc2)cc1 (stereo not given) | 77.5* | 0.7
COc1ccc(OC)c(NS(=O)(=O)c2ccccc2)c1 | 1.3 | -0.5
O=C(NC1CCCCNC1=O)c1csc2ccccc12 (stereo not given) | 5.2 | -0.3
CCOC(=O)c1ccc(NC(=O)c2oc3c(c2C)-c2nn(Cc4ccc(C)cc4)cc2CC3)cc1 | 2.9 | 21.8*
Cc1cc[n+](Cc2ccccn2)c(N)c1 | 5.7 | 0.4
C=C(C)C(=O)O[C@H]1[C@H]2C(=C)C(=O)O[C@@H]2C[C@@H](C)[C@@H]2O[C@@H]2C(=O)[C@](C)(O)[C@@H]1OC(C)=O | 32.4 | 1.2
Cc1[nH]c2ccccc2c1C(c1c(C)[nH]c2ccccc12)C(C)C | -1.7 | -0.2
CN(C)/C=N/c1nnc(SCC(=O)c2ccc(F)cc2)s1 | 1.8 | -0.2
c1ccc2[nH]c(-c3nc4ccccc4s3)nc2c1 | 101.4* | -7.0
COc1ccc2[nH]c3c(=O)n(CC(=O)N4CCN(c5ccc(F)cc5)CC4)c(=S)[nH]c3c2c1 | -1.9 | 4.3
CCCCN1C2=NC3C=CC=CN3C(=O)C2=CC(C(=O)OCC)C1=NC(=O)c1ccccc1 (stereo not given) | -9.6 | .
SMILES | BJeLR viab HTS | A1 inh
OC(CN1CCOCC1)c1ccccc1 (stereo not given) | -3.1 | -1.1
O=C(COC(=O)c1ccc(Br)cc1)c1ccc(Br)cc1 | 1.9 | -0.8
COc1ccccc1C1CC(=O)Nc2cc3c(cc21)CCC3 (stereo not given) | 50.5* | .
C[C@@H]1CN([C@H](C)CO)C(=O)c2cccc(NC(=O)Nc3ccc4c(c3)OCO4)c2O[C@H]1CN(C)Cc1ccc(C(=O)O)cc1 | -1.2 | .
CCC1CN2CCc3cc(OC)c(OC)cc3[C@@H]2C[C@@H]1C[C@H]1NCCc2cc(OC)c(OC)cc21 (stereo not given in full) | 85.9* | 16.6*
C[C@@H]1CN([C@H](C)CO)C(=O)c2cc(N(C)C)ccc2O[C@@H]1CN(C)Cc1ccc(C(=O)Nc2ccccc2N)cc1 | 54.1* | .
COC(=O)Nc1nc2ccc(-c3n[nH]c(=O)c4ccccc34)cc2[nH]1 | 16.7 | 0.2
COc1ccccc1C1CC(=O)NC(C)=C1C(=O)OC1CCCC1 (stereo not given) | -0.2 | .
C=C(C)C(=O)O[C@H]1[C@H]2C(=C)C(=O)O[C@@H]2C[C@@H](C)/C=C/C(=O)[C@](C)(O)[C@@H]1OC(=O)C(=C)C | 71.6* | 2.3
O=C(Nc1ccc(-c2nc3ccccc3[nH]2)cc1)c1ccc(-c2ccccc2)cc1 | 2.0 | -0.9
CC(C)CCN=CC1=C(O)CC(c2ccccc2)CC1=O (stereo not given) | 7.0 | 0.3
C/C=C(/C)C(=O)O[C@H]1C=C(CO)C(=O)[C@H](OC(=O)/C(C)=C/CO)[C@H]1C(C)C | 81.1* | 3.1
c1ccc2[nH]c(-c3cscn3)nc2c1 | 59.5* | -5.5
O=c1oc(Cl)c(Cl)c2ccccc12 | 55.4* | 5.2
O=C(C1CC1)N1c2ccccc2CCc2ccccc21 | 54.1* | 2.0
COC(=O)c1[nH]c2c(c1C)C(=O)CC(c1ccccc1)C2 (stereo not given) | 60.2* | .
c1csc(CSc2nc3ccccc3[nH]2)c1 | 5.4 | .
C[C@H](CO)N1C[C@H](C)[C@H](CN(C)Cc2ccccc2)Oc2c(NC(=O)c3cnccn3)cccc2C1=O | 2.4 | .
CSc1nnc(-c2ccc(C(C)(C)C)cc2)n1Cc1ccco1 | -1.3 | -0.1

Screening results deposited in PubChem by Broad Institute.
